# Source: article PMC8384837, “Expanding the binding specificity for RNA recognition by a PUF domain”
# Assays:
# Assay in all cases: yeast three-hybrid, YBZ-1, SC-Leu-His + 0.5 mM 3-AT, 4 days
# Settings in all cases: tags: N-Gal4 AD-HA kept; label: inside an RPR1-promoter hybrid RNA with tandem MS2 sites; ssRNA
# PUM1 PUF domain R2-RRC = PUM1 PUF domain R2-RRC (Homo sapiens, UniProt Q14671 828-1176, N899R;Y900R;Q903C)
# In short: (§1)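 The interaction score is the log change in how often each variant appears, from input to selection. Frequencies came from PCR-amplified, Illumina-sequenced repeat regions of Pumilio-1 PUF domain libraries grown in strain YBZ-1 (LexA–MS2 coat fusion, HIS3 reporter) alongside matching RNA elements. Input plates were SC-Leu and selection plates were SC-Leu-His + 0.5 mM 3-AT, each for four days, and the log2 calculation used a pseudocount of 1 where a variant was absent.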
# PUM1 PUF domain R3-RAG = PUM1 PUF domain R3-RAG (Homo sapiens, UniProt Q14671 828-1176, C935R;R936A;Q939G)
# In short: as §1
# PUM1 PUF domain R3-QRS = PUM1 PUF domain R3-QRS (Homo sapiens, UniProt Q14671 828-1176, C935Q;Q939S)
# In short: as §1
# PUM1 PUF domain R4-VFP = PUM1 PUF domain R4-VFP (Homo sapiens, UniProt Q14671 828-1176, N971V;H972F;Q975P)
# In short: as §1
# PUM1 PUF domain R4-WFG = PUM1 PUF domain R4-WFG (Homo sapiens, UniProt Q14671 828-1176, N971W;H972F;Q975G)
# In short: as §1
# PUM1 PUF domain R8-LFG = PUM1 PUF domain R8-LFG (Homo sapiens, UniProt Q14671 828-1176, N1122L;Y1123F;Q1126G)
# In short: as §1
# PUM1 PUF domain R5-VYF = PUM1 PUF domain R5-VYF (Homo sapiens, UniProt Q14671 828-1176, C1007V;R1008Y;Q1011F)
# In short: as §1
# PUM1 PUF domain R4-GPN = PUM1 PUF domain R4-GPN (Homo sapiens, UniProt Q14671 828-1176, N971G;H972P;Q975N)
# In short: as §1
# PUM1 PUF domain R5-KQC = PUM1 PUF domain R5-KQC (Homo sapiens, UniProt Q14671 828-1176, C1007K;R1008Q;Q1011C)
# In short: as §1
# PUM1 PUF domain R3-QRS, sequence (Q14671 828-1176 C935Q/Q939S): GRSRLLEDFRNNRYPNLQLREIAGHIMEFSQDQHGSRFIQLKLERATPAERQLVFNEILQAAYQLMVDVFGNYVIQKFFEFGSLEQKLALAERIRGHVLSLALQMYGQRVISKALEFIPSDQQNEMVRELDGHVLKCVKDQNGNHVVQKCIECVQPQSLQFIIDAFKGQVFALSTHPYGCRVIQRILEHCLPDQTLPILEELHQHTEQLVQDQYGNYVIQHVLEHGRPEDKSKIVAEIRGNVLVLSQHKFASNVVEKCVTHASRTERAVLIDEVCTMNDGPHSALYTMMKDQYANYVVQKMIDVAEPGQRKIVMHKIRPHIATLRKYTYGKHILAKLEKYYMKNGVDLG
# PUM1 PUF domain R8-LFG, sequence (Q14671 828-1176 N1122L/Y1123F/Q1126G): as the sequence (Q14671 828-1176 C935Q/Q939S) above, with Q108C, S112Q, N295L, Y296F, Q299G counted along it
# PUM1 PUF domain R4-WFG, sequence (Q14671 828-1176 N971W/H972F/Q975G): as the sequence (Q14671 828-1176 C935Q/Q939S) above, with Q108C, S112Q, N144W, H145F, Q148G counted along it
# PUM1 PUF domain R2-RRC, sequence (Q14671 828-1176 N899R/Y900R/Q903C): as the sequence (Q14671 828-1176 C935Q/Q939S) above, with N72R, Y73R, Q76C, Q108C, S112Q counted along it
# PUM1 PUF domain R4-GPN, sequence (Q14671 828-1176 N971G/H972P/Q975N): as the sequence (Q14671 828-1176 C935Q/Q939S) above, with Q108C, S112Q, N144G, H145P, Q148N counted along it
# PUM1 PUF domain R5-VYF, sequence (Q14671 828-1176 C1007V/R1008Y/Q1011F): as the sequence (Q14671 828-1176 C935Q/Q939S) above, with Q108C, S112Q, C180V, R181Y, Q184F counted along it
# PUM1 PUF domain R3-RAG, sequence (Q14671 828-1176 C935R/R936A/Q939G): as the sequence (Q14671 828-1176 C935Q/Q939S) above, with Q108R, R109A, S112G counted along it
# PUM1 PUF domain R4-VFP, sequence (Q14671 828-1176 N971V/H972F/Q975P): as the sequence (Q14671 828-1176 C935Q/Q939S) above, with Q108C, S112Q, N144V, H145F, Q148P counted along it
# PUM1 PUF domain R5-KQC, sequence (Q14671 828-1176 C1007K/R1008Q/Q1011C): as the sequence (Q14671 828-1176 C935Q/Q939S) above, with Q108C, S112Q, C180K, R181Q, Q184C counted along it
sequence,measurement,setting,value
GGCUAGAACUAGUGGAUCCCCCGGCGCCCGGCGGCUCGAGCCCGGGUAAGUGUAAAGAGUCUGCAUGCCGCCGGGCGCCAUGCCUGCAGGUCGACUCUAGAAAACAUG,binding signal,PUM1 PUF domain R2-RRC,2.42 log2 enrichment (interaction score)
GGCUAGAACUAGUGGAUCCCCCGGCGCCCGGCGGCUCGAGCCCGGGUAAGUGUAAUUAGUCUGCAUGCCGCCGGGCGCCAUGCCUGCAGGUCGACUCUAGAAAACAUG,binding signal,PUM1 PUF domain R3-RAG,3.75 log2 enrichment (interaction score)
same,binding signal,PUM1 PUF domain R3-QRS,2.68 log2 enrichment (interaction score)
GGCUAGAACUAGUGGAUCCCCCGGCGCCCGGCGGCUCGAGCCCGGGUAAGUGUAUAUAGUCUGCAUGCCGCCGGGCGCCAUGCCUGCAGGUCGACUCUAGAAAACAUG,binding signal,PUM1 PUF domain R4-VFP,3.78 log2 enrichment (interaction score)
same,binding signal,PUM1 PUF domain R4-WFG,2.4 log2 enrichment (interaction score)
GGCUAGAACUAGUGGAUCCCCCGGCGCCCGGCGGCUCGAGCCCGGGUAAGUGUAAAUAGUCUGCAUGCCGCCGGGCGCCAUGCCUGCAGGUCGACUCUAGAAAACAUG,binding signal,PUM1 PUF domain R8-LFG,1.28 log2 enrichment (interaction score)
same,binding signal,PUM1 PUF domain R5-VYF,2.44 log2 enrichment (interaction score)
same,binding signal,PUM1 PUF domain R4-GPN,3.62 log2 enrichment (interaction score)
same,binding signal,PUM1 PUF domain R4-WFG,1.81 log2 enrichment (interaction score)
GGCUAGAACUAGUGGAUCCCCCGGCGCCCGGCGGCUCGAGCCCGGGUAAGCGUAAAUAGUCUGCAUGCCGCCGGGCGCCAUGCCUGCAGGUCGACUCUAGAAAACAUG,binding signal,PUM1 PUF domain R8-LFG,2.38 log2 enrichment (interaction score)
GGCUAGAACUAGUGGAUCCCCCGGCGCCCGGCGGCUCGAGCCCGGGUAAGUGUCAAUAGUCUGCAUGCCGCCGGGCGCCAUGCCUGCAGGUCGACUCUAGAAAACAUG,binding signal,PUM1 PUF domain R5-KQC,3.25 log2 enrichment (interaction score)
GGCUAGAACUAGUGGAUCCCCCGGCGCCCGGCGGCUCGAGCCCGGGUAAGUGUAAGUAGUCUGCAUGCCGCCGGGCGCCAUGCCUGCAGGUCGACUCUAGAAAACAUG,binding signal,PUM1 PUF domain R3-QRS,2.75 log2 enrichment (interaction score)
